Compounds with a hit are over-represented: about 7.4% of the library has one in this group of screens.
FLuc counter = firefly luciferase modulation, counter-screen for miR-21 project; P08659; Potency, µM (top dose mostly 57.5 µM), inactives show at the highest dose activity change, negative = inhibition, most hits filed as inhibitors; AID 588342; purified FLuc, Km substrates, luminescence inhibition; 360,000 compounds, 6.9% hits;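 further: plate controls were vehicle for no effect and reference inhibitor for full effect; nearly all actives have a fitted effect of over 55% in size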
Target sequence (P08659 whole entry, looked up): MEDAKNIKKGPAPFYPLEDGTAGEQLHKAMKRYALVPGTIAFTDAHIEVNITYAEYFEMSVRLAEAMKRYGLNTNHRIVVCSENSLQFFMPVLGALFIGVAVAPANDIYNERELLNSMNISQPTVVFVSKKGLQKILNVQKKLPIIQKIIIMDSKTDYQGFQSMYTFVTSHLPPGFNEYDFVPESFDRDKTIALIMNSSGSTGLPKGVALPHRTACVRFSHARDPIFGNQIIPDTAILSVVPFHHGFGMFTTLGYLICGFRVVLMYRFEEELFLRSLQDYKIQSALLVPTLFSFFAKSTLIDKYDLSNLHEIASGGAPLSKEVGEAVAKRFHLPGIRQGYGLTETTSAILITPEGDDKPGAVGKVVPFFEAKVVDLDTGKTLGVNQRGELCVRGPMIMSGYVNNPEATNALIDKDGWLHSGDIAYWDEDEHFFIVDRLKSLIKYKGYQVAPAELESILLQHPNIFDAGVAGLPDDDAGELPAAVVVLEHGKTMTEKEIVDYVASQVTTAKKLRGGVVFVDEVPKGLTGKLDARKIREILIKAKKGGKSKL
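Purified P. pyralis luciferase (10nM final) with 10uM D-luciferin and 10uM ATP (Km levels) in 50mM Tris acetate pH 7.5, 10mM Mg acetate, 0.01% Tween-20, 0.05% BSA; qHTS 6-point titration, ~60 µM downward; luminescence read.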
Luc counter = Kinase-Glo luciferase inhibition (counter-screen); Potency, µM (highest dose often 38.3 µM), without a hit: at the highest dose activity change, negative = inhibition, hits mostly inhibitors; 200,000 compounds, 0.28% hits; Q27757; AID 1379; Kinase-Glo luciferase, ATP luminescence, 8 min; further: on the % scale 0 is the no-effect control and ±100 the full control effect; nearly all actives have a fitted effect of over 60% in size
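Compounds were added to a substrate mix at pH 7.2 (50 mM imidazole, 10 uM ATP, within the enzyme's linear range), followed by Kinase-Glo detection reagent; luminescence was measured after 8 minutes at ambient temperature.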
ELG1 genotox = induces genotoxicity in HEK293T cells with luciferase-tagged ELG1; 330,000 compounds, 1.3% hits; Potency, µM (top dose mostly 46 µM), without a hit: top-dose activity change, positive = activation, actives largely listed as activators; HEK293T ELG1-luciferase reporter, luminescence, 16 h; AID 504466; further: % of control where 0% means no effect; nearly all actives have a fitted effect of over 60% in size
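Genotoxicity was scored as increased ELG1-luciferase reporter signal, measured by ONE-Glo luminescence (30 min, room temperature). Compound or vehicle exposure of the HEK293T reporter cells lasted 16 hr at 37°C.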
Rab9 prom act = activates the Rab9 promoter | Huh7 Rab9 promoter-luciferase reporter, luminescence, 24 h | Potency, µM (top dose mostly 9.22 µM), for inactives: at the top dose activation, negative = inhibition, usual class: activators | 320,000 compounds, 2.8% hits; further: % of control where 0% means no effect; nearly all actives have a fitted effect of over 60% in size
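Rab9 promoter-driven luciferase in stably transfected Huh7 cells; 1500 cells/well rested 2 h, exposed to compound in DMSO for 24 h at 37 °C, 5% CO2. Luminescence read 10 min after adding luciferase reagent at ambient temperature.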
NPC1 prom act = activates the NPC1 promoter. Potency, µM (series often up to 9.22 µM), for the others: at the highest dose activation, usual class: activators. Huh7 NPC1 promoter luciferase reporter, 24 h. 320,000 compounds, 2.4% hits. AID 485313; further: % of control where 0% means no effect; nearly all actives have a fitted effect of over 60% in size
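In 1536-well qHTS, Huh7 cells harboring an NPC1 promoter–luciferase construct received compound for 24 h; activation was quantified by luminescence following luciferase reagent addition.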
SMN2 splice enh = SMN2 splice variant enhancement | 210,000 compounds, 2.8% hits | AID 1458 | HEK293 SMN2-luciferase splicing reporter, luminescence, 30-36 h | Potency, µM (doses to about 46.1 µM), for the others: top-dose activity change, positive = activation, actives largely listed as activators; further: % of control where 0% means no effect; nearly all actives have a fitted effect of over 55% in size
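qHTS luciferase splicing reporter: luminescence rises when SMN2 exon 7 is included in transfected HEK293 cells. Compound exposure lasted 30-36 h at 37C, with 4.5 mM final sodium butyrate as control, followed by a ONE-Glo read.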
* = called active by the depositor; ? = inconclusive; · = no result given; [ ] = dose if it differs, or a comment. The call rests on the fitted dose curve; in most records, active means well fitted curve in the direction sought with a large enough effect; inconclusive means small, poorly fitted or top-dose-only effect, or another doubt; inactive means no such curve, though single readings can be large; an effect the other way counts as inactive or inconclusive. Potency means the concentration at half of the fitted maximal effect.

SMILES | FLuc counter | Luc counter | ELG1 genotox | Rab9 prom act | NPC1 prom act | SMN2 splice enh
Cc1noc(C)c1COC(=O)CNC(=O)c1cccc(F)c1 | -2% | 0% | 0% | 2% | -4% | 3%
COc1cccc(C(=O)Nc2ccc(F)cc2F)c1 | ? | -14% | ? | ? | ? | 13µM*
CC(C)(O)C#Cc1ccc(C(=O)NCCC(=O)O)s1 | 8% | 0% | 1% | -6% | 0% | 7%
CC(=O)Nc1nccc(-c2cc(-c3ccccc3)no2)n1 | ? | · | ? | 2.2µM* | 3.5µM* | ·
CCN(CC)c1ccc2c(O)cc(=O)oc2c1 | 12µM* | 3% | 3% | 1% | 0% | 7%
COc1ccc(NC(=O)c2cc(Br)c(Br)s2)cn1 | ? | -2% | 2% | 17% | 18% | 3%
Cc1[nH]nc2c1C(c1ccsc1)C1=C(CC(C)(C)CC1=O)N2 (stereo not drawn) | 4% | 1% | -2% | 1% | -8% | 23%
O=S(=O)(c1ccc(F)cc1)N1CCN(c2nc(-c3ccc(F)cc3)cs2)CC1 | -3% | 0% | -6% | -3% | 0% | -34%
O=C(Nc1ccc(C#Cc2ccccc2)cc1)C1CC1 | 5.4µM* | 1% | ? | 1.4µM* | 2.5µM* | 3.5µM*
CCOc1ccc(-c2cc(NC(=O)c3ccccc3)c(C(=O)OC)s2)cc1 | 2% | · | · | · | · | 13%
CCc1nnc(NC(=O)C(=O)NCCOC(=O)c2ccccc2)s1 | -1% | -4% | 0% | -2% | 3% | ?
COc1ccc(NC(=O)COC(=O)c2c3c(nc4ccccc24)CCCC3)cc1 | ? | 0% | 5% | -4% | 4% | -29%
Cc1csc(CNC(=O)c2ccc(OC3CCN(CCc4ccccc4)CC3)cc2)n1 | 2% | · | -2% | -4% | 2% | ·
COc1ccc(OC)c(NC(=O)Nc2cccc(OCc3cc(=O)n4cc(C)ccc4n3)c2)c1 | 1.2µM* | · | · | · | · | ·
O=C(Cc1ccccc1)Nc1nc2ccccc2s1 | 27µM* | 1% | 13% | 27% | 25% | ?
CCC(=O)Nc1cc2nn(-c3ccc(C)cc3)nc2cc1C | 0.11µM* | -2% | ? | ? | ? | -56%
Cc1cc(C(=O)NNC(=O)c2sccc2C)c(C)o1 | ? | · | 18% | ? | ? | ·
Cc1cc(C)cc(-n2ccn(Cc3ccccc3C)c(=O)c2=O)c1 | -1% | · | · | · | · | ·
O=C(Nc1ccc2c(c1)CCC2)c1cccs1 | 6.7µM* | -19% | ? | 1.6µM* | 2µM* | ·
COCC(=O)Nc1nc2ccccc2s1 | ? | -3% | · | · | · | 20%
CCCCn1c(SCC(=O)NCc2ccc(C)cc2)nc2c(sc3ccccc32)c1=O | 0% | · | · | · | · | ·
O=C(CSc1n[nH]c(-c2ccccc2Cl)n1)NCCc1ccccc1 | -17% | · | · | · | · | ·
Oc1ccc(N=Nc2ccc3c(c2)OCCO3)c2ncccc12 | 5.4µM* | · | ? | -27% | -23% | ·
Cc1nc(-c2ccc(Cl)cc2)sc1C1(C)CC(c2cccc(F)c2)=NO1 (stereo not drawn) | 24µM* | · | 14% | -4% | 14% | ·
Cc1ccccc1-c1nnc(-c2ccccc2C)o1 | 6.7µM* | -5% | ? | ? | ? | 22µM*
SMILES | FLuc counter | Luc counter | ELG1 genotox | Rab9 prom act | NPC1 prom act | SMN2 splice enh
CC(=O)NCCNC(=O)c1ccc(-n2c(C)ccc2C)cc1 | -7% | -1% | 23µM* | ? | 14% | ·
O=C(O)c1ccc(N=N/C(=N\Nc2ccc(C(=O)O)cc2)c2ccccc2)cc1 | 17µM* | · | 12% | ? | ? | ·
Cc1ccc(-c2nnc(SCC(=O)NCCC(C)C)nc2-c2ccc(C)cc2)cc1 | -14% | · | · | · | · | ·
CC(C)(C)c1ccc(OCc2ccc(C(=O)N3CCOCC3)o2)cc1 | 15µM* | -1% | 13% | ? | ? | ·
COc1cc(/C=C2/C(=O)NN(c3cccc(Cl)c3)C2=O)cc(OC)c1O | 21µM* | · | 9% | 0% | 1% | ·
S=C1NC2(CCS1)Oc1ccccc1C1CC(c3ccccc3)=NN12 (stereo not drawn) | 27µM* | · | 6% | 1% | 1% | ·
O=C(Nc1nccs1)C(Br)C(Br)c1ccccc1 (stereo not drawn) | 4.8µM* | · | ? | 0.5µM* | 1.1µM* | ·
COc1ccc(C2C(=O)N(C3CCC(C)CC3)CC(=O)N2CCC2=CCCCC2)cc1OC (stereo not drawn) | 3% | · | · | · | · | ·
CCSc1nnc(NC(=O)c2ccccn2)s1 | 8.5µM* | -29% | 16µM* | ? | 0.89µM* | 4µM*
COc1cc2c(cc1OC)C1O[C@](CCCCN3C(=O)c4ccccc4C3=O)(C2)Oc2c1c(=O)oc1ccccc21 | -4%[11.5 µM] | · | · | -5%[1.84 µM] | 1%[1.84 µM] | ·
COC(=O)c1cc(C(=O)NCc2ccc3c(c2)OCO3)cc([N+](=O)[O-])c1 | 0% | · | -3% | -3% | 9% | ·
COc1ccc(C(=O)OCCc2ccc(O)cc2)cc1 | 6.7µM* | 3% | 13µM* | ? | ? | ?
Cc1ccc2oc(-c3ccco3)nc2c1 | 4.8µM* | -15% | ? | ? | ? | 18%
Cc1ccc(S(=O)(=O)N2CCN(C(=O)COC(=O)/C=C/c3ccccc3)CC2)c(C)c1 | 7% | · | 2% | -1% | 0% | ·
COC(=O)c1cc(Cl)ccc1NC(=O)Cn1c(C)cc(C)c(C#N)c1=O | -3% | · | · | · | · | 2%
CCCCNC(=S)NNC(=O)c1cc(C2CC2)nc2ccccc12 | 24µM* | · | 1% | 1% | -6% | ·
O=C(CSc1ccc(Cl)cc1)Nc1ccc(NC(=O)c2ccco2)cc1 | 12% | 9% | 3% | 20% | 17% | ?
COc1ccc(C(=O)Nc2nnc(SCC(=O)Nc3ccc(NC(C)=O)cc3)s2)c(OC)c1 | 0.085µM* | · | ? | 0.63µM* | 0.35µM* | ·
COC(=O)CC(NC(=S)NC(=O)c1ccccc1)c1ccc(Br)cc1 (stereo not drawn) | 1% | · | 0% | 8% | -2% | ·
COc1cc2[nH]c(=O)n(Cc3ccc(C(=O)NCc4ccccc4)cc3)c(=O)c2cc1OC | 6% | · | · | · | · | 5%
Cc1ccc(CN2CC(C(=O)N3CCN(c4ccccc4Cl)CC3)CC2=O)cc1 (stereo not drawn) | 3% | · | -4% | -8% | -3% | ·
O=C(NCCc1ccccc1)c1ccc2c(c1)OCCCO2 | 0.06µM* | · | ? | ? | -37% | ·
COc1ccc(OC)c(S(=O)(=O)NCc2cc(-c3ccccc3)no2)c1 | -5% | · | 0% | 1% | 0% | ·
COc1cccc2cc(-c3nc(-c4cccs4)cs3)c(=O)oc12 | 5.4µM* | 1% | ? | 3.5µM* | 3.5µM* | 14µM*
